ROCK2 blocker = ROCK2 (human) kinase inhibition; O75116; purified ROCK2, Kinase-Glo ATP depletion luminescence; inhibition, % at 6 µM; 0.35% of 60,000 active; AID 604;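 active = inhibition above the screen-wide mean inhibition plus 3 SD, cut at about 18% in these data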;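 note: plate controls were DMSO wells for no effect and Y-27632 control wells after no-enzyme background subtraction for full effect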
Target sequence (O75116 whole entry, looked up): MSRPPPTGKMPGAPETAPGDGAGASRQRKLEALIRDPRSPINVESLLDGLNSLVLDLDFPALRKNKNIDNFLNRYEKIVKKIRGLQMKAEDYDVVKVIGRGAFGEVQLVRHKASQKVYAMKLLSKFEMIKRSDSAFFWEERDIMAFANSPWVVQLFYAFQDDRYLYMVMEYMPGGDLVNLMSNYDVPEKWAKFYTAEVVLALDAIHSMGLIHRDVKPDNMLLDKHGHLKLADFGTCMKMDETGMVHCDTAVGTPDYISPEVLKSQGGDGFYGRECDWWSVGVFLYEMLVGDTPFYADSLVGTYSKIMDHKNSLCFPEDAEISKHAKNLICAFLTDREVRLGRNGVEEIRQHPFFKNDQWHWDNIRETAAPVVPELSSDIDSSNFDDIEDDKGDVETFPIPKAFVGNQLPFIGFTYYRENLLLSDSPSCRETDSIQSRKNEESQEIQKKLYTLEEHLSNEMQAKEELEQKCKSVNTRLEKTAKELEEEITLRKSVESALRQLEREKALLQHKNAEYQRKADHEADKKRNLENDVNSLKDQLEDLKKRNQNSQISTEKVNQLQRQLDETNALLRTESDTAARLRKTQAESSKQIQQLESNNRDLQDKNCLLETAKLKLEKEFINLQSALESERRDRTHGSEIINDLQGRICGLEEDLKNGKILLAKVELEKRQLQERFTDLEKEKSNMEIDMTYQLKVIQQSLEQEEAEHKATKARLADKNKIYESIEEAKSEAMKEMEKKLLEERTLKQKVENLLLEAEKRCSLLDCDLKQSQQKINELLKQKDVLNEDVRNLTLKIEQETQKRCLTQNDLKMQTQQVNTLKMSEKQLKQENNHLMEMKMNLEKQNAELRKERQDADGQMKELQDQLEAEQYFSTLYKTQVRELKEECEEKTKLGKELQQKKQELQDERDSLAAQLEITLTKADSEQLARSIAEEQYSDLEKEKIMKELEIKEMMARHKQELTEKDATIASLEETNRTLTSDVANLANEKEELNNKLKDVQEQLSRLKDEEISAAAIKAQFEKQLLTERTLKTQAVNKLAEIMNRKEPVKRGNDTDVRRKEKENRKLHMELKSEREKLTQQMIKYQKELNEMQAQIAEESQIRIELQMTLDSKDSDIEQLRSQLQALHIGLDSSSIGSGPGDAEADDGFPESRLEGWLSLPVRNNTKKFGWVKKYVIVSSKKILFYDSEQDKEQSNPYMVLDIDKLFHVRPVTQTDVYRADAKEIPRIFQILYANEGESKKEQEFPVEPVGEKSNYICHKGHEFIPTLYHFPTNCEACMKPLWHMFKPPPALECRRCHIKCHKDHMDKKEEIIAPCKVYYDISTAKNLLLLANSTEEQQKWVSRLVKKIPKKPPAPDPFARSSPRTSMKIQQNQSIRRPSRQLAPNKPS
PKA inh = PKA (human) kinase inhibition; PKA Kemptide phosphorylation, Kinase-Glo ATP luminescence; inhibition, % at 6 µM; 0.1% of 65,000 active;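 active = inhibition above the screen-wide mean inhibition plus 3 SD, cut at about 21% in these data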
Cdc25B block = human M-phase inducer phosphatase 2 inhibition; inhibition, %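 (compounds tested at 10 µM final in the well)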; P30305; recombinant Cdc25B, OMFP fluorescence Ex485/Em525; 0.1% of 65,000 active; in the data active = inhibition above about 50%
MKP-1 inh = inhibitors of human MKP-1 phosphatase; P28562; recombinant MKP-1, OMFP hydrolysis fluorescence; inhibition, %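 (compounds tested at a single concentration somewhere between 10 and 100 µM)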; 0.15% of 65,000 active; AID 374;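 active = inhibition above about 50%, limit read from the data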;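 note: 0% = DMSO max control wells and 100% = wells with enzyme stopped by NaOH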
WNV NS2B-NS3 inh = WNV NS2B-NS3 proteinase inhibition; z-score (concentration not given with the values); 0.18% of 65,000 active; P06935; WNV NS2B-NS3 protease, fluorogenic substrate Ex360/Em465; active compounds read low; AID 577; in the data active = z-score below about -3
Redox 05 DTT = redox cycling H2O2 generation, Cdc25B counter-screen. shares compounds with Cdc25B block. cell-free redox cycling H2O2 generation, 0.5 mM DTT. EC50, µM. 50% of 30 active. AID 682; in the data active = EC50 below about 30 µM
Redox 1 DTT = counter-screen for Cdc25B probes: redox cycling H2O2 in 1 mM DTT; shares compounds with Cdc25B block; cell-free redox cycling H2O2 generation; EC50, µM; 30 tested, under 10 active; in the data active = EC50 below about 50 µM
Redox H2O2 = counter-screen for MKP-1 and MKP-3 probes: redox cycling H2O2 generation. 60 tested, under 10 active. AID 672. shares compounds with MKP-1 inh. EC50, µM. DTT, phenol red/HRP; call rule not given here
An asterisk follows results filed as active; x = not tested or not shown. Most compounds without a hit are left out; they make up all but 0.67% or so of the library.

SMILES	ROCK2 blocker	PKA inh	Cdc25B block	MKP-1 inh	WNV NS2B-NS3 inh	others
Cn1c(O)c(C=NCCOc2ccc(Cl)cc2)c(=O)n(C)c1=O	-3	-2	1	16	0.77
C=Cn1c(P(=S)(N2CCOCC2)N2CCOCC2)cc2c1CCCC2	3	0	-3	31	0.67
COP(=O)(OC)C(O)C(Cl)(Cl)Cl (centres undefined)	3	0	-15	-10	-3.4*
OCCN1C2CCC1CC(O)(c1ccc(F)cc1)C2 (centres undefined)	x	2	-14	2	0.77
CN(C)C(=O)Oc1ccc(OC(=O)N(C)C)cc1	5	0	3	5	-0.29
Cc1[nH]c2ccccc2c1/C=N/O	3	1	1	-7	-0.36
c1ccc2c3c([nH]c2c1)CNCC3	-11	-12	3	-3	-0.98
C1=C(c2c[nH]c3ccccc23)CCNC1	28*	21*	6	-3	0.17
COc1ccc(OC)c(C(O)C(C)N)c1 (centres undefined)	5	2	-6	-14	0.38
COc1ccc(N2CCN(C(CNC(=O)Oc3ccccc3)c3cccnc3)CC2)cc1 (centres undefined)	0	11	12	9	-7.2*
CCN1CCN(Cc2nnnn2C(C)(C)C)CC1	21*	66*	-3	-17	1.1
c1ccc2c(c1)[nH]c1cnccc12	24*	-2	-7	-12	0.17
O=c1[nH]c2c(c(=O)n1C1CCCCC1)CCC2	13	7	-39	-10	0.87
Cn1ncnc2c(=O)n(C)c(=O)nc1-2	67*	1	102*	101*	-0.47	Redox 05 DTT=1.2*;Redox 1 DTT=3.2*;Redox H2O2=11*
O=C(CN1CC(c2ccccc2)CC1=O)NCc1ccc(F)cc1 (centres undefined)	4	7	-9	0	0.63
Cc1c2ccncc2c(C)c2c1[nH]c1ccccc12	46*	46*	23	-29	0.82
CCN(CC)C(=O)c1ccc(NC(=O)Cn2nc(C)c3ccccc3c2=O)cc1	x	-1	71*	0	1.6
CCn1c(=O)n(CC(=O)N2CCC3(CC2)OCCO3)c(=O)c2ccccc21	4	1	53*	1	-0.33
O=C(NCC(c1cccnc1)N1CCN(c2ccccc2F)CC1)Oc1ccccc1 (centres undefined)	x	2	-5	-16	0.38
CCNCC1(c2ccc(OC)c(OC)c2)CCCC1	1	4	1	-24	-4.8*

Assay outcomes (PubChem BioAssay)
